Source: PubChem BioAssay
Sampled rows, rich in hits. Any-hit rate of the full collection: about 10%.
Pf growth 96h = P. falciparum growth inhibition at 96 hour, primary screen for plastid delayed-death inhibitors. Potency, µM (titrated, usually from 28.7 µM), for the others: top-dose activity change, negative = inhibition, actives largely listed as inhibitors. P. falciparum luciferase reporter growth, 96 h. AID 504834. 320,000 tested, 6.9% active; active = well fitted inhibition curve with a large enough effect; inconclusive = small, poorly fitted or top-dose-only effect, or another doubt; inactive = no such curve, though single readings can be large or run the other way; also: % is scaled to controls: 0 for no effect and ±100 for the full control effect
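Compounds incubated with erythrocytes infected by luciferase-expressing P. falciparum (2% hematocrit, 0.05% parasitemia final) for 96 hours, 37 C in 5% CO2. Growth inhibition scored as decreased luciferase luminescence.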
Pf growth 48h = P. falciparum growth inhibition at 48 hours (one generation) | AID 504832 | P. falciparum luciferase growth in erythrocytes, 48 h | Potency, µM (doses to about 28.7 µM), for the others: at the highest dose activity change, negative = inhibition, usual class: inhibitors | 310,000 tested, 5.9% active; active = well fitted inhibition curve with a large enough effect; inconclusive = small, poorly fitted or top-dose-only effect, or another doubt; inactive = no such curve, though single readings can be large or run the other way; also: % is scaled to controls: 0 for no effect and ±100 for the full control effect
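Firefly luciferase activity from engineered P. falciparum reports growth; inhibitors lower the luminescent signal. Cultures contained 2% hematocrit erythrocytes at 0.1% final parasitemia.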
NS1 inh = blocks influenza NS1 protein function. Potency, µM (titrated, usually from 46.1 µM), inactives show at the highest dose activity, positive = more growth. 270,000 tested, 0.4% active. AID 2326; also: actives are rising curves; nearly all actives have a fitted effect of over 50% in size
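Growth recovery, yeast-based: influenza A NS1 expressed in S. cerevisiae causes slow growth, and suppressors are detected by OD600. The parent strain without NS1 is used as positive control.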
SARS PLpro yeast = inhibitors of SARS-CoV papain-like protease in yeast | S. cerevisiae expressing SARS-CoV PLpro, growth rescue | Potency, µM (doses to about 32.9 µM), inactives show at the highest dose activity, positive = growth rescue, most hits filed as activators | 330,000 tested, 0.19% active | AID 485353; also: 0% is about no effect; nearly all actives have a fitted effect of over 55% in size
* = called active by the depositor; u = inconclusive; x = no result given. Unless noted, calls follow the shape of the full dose curve. Potency is read from the fitted curve at half-maximal effect.

SMILES	Pf growth 96h	Pf growth 48h	NS1 inh	SARS PLpro yeast
COCC(C)n1c(C)cc(C(=O)CN2C(=O)NC(Cc3c[nH]c4ccccc34)C2=O)c1C (stereo not drawn)	5.22µM*	x	2.7%	5.6%
CCC(=O)Nc1ccc(Cl)c(NC(=O)c2c(OC)cccc2OC)c1	10.0%	u	-0.3%	-0.8%
Cc1ccc(Cn2c(SCC(=O)N(C)C3CCS(=O)(=O)C3)nc3ccccc3c2=O)cc1 (stereo not drawn)	u	u	x	-3.0%
CCN(C(=O)Cc1c(C(=O)O)[nH]c2ccccc12)c1cc(OC)ccc1OC	7.38µM*	u	-7.6%	u
COc1ccc(OCc2nnc(SCc3ccc(C(=O)O)cc3)o2)cc1	-2.1%	-1.6%	-0.8%	0.6%
C=CCN1C=C2C(=O)C(C)(OC(=O)C3CCCC3)C(=O)C=C2C=C1c1ccsc1 (stereo not drawn)	u	u	9.9%	1.5%
COC(=O)c1cnc(N2CCCN(S(=O)(=O)c3ccc(C(F)(F)F)cc3)CC2)nc1C(F)(F)F	15.8%	-21.5%	1.2%	0.5%
CC(C)NC(=O)c1ccc(CN2CCC(Cc3ccccc3)CC2)cc1	u	u	8.8%	2.6%
COc1ccc(OC)c(NC(=O)CSc2nnc(CNC(=O)c3cc(OC)c(OC)c(OC)c3)o2)c1	-6.1%	28.2%	6.5%	x
CCC(C(=O)NC1CCCC1)N(Cc1ccco1)C(=O)Cn1nnc(-c2ccc(C)cc2)n1 (stereo not drawn)	9.28µM*	u	-32.7%	-1.3%
O=C(O)[C@@H]1C[C@H](C(=O)O)N1	x	x	12.5%	x
O=[N+]([O-])c1ccc(/C=C/c2nc3ccc([N+](=O)[O-])cc3[nH]2)cc1	-16.7%	4.15µM*	16.1%	20.6%
CCN(CC)c1ccc(N)cc1	u	1.85µM*	x	3.0%
C[n+]1ccccc1/C=C/c1cc(Br)ccc1O	u	0.738µM*	-3.4%	2.0%
CC(=O)N1CCN(S(=O)(=O)c2cccc(C(=O)NNC(=O)Cn3nc(C)cc3C)c2)CC1	-6.1%	4.2%	x	-1.3%
CC(C)(C)OC(=O)N1CCN(C(=O)c2[nH]cnc2C(=O)Nc2cccc(Cl)c2)CC1	u	4.15µM*	x	0.5%
COc1ccc(S(=O)(=O)Nc2ccccc2OC)cc1NC(=O)c1cc2ccccc2oc1=O	-9.9%	16.9%	18.0%	22.5%
COc1ccccc1CNS(=O)(=O)c1cc(CN2C(=O)c3cccnc3C2=O)ccc1OC	1.3%	19.3%	-13.8%	-2.2%
O=C(CNS(=O)(=O)c1ccc(Br)s1)Nc1ccc2c(c1)OCCO2	13.1µM*	u	-13.4%	2.5%
Cc1[nH]n(-c2ccccc2)c(=O)c1/C=N/NC(=O)c1ccccc1F	2.33µM*	x	-1.6%	-1.5%
CC1=C(C(=O)OC2CCCCC2)C(c2ccccc2)NC(=O)N1 (stereo not drawn)	9.28µM*	8.4%	16.3%	3.2%
O=C(NC(O)C(=O)c1ccccc1)c1ccc(F)cc1 (stereo not drawn)	16.1%	17.4%	-0.7%	5.0%
CCOC(=O)c1cnc2ccc(OCC)cc2c1NCc1ccccc1OC	84.8%	11.7µM*	-6.6%	-12.6%
Clc1ccccc1-c1nnc2sc(-c3ccc4c(c3)OCO4)nn12	-19.2%	11.7µM*	u	-1.7%
CN1CCN(C(=S)c2cn(Cc3ccccc3F)c3ccccc23)CC1	u	u	x	1.4%
SMILES	Pf growth 96h	Pf growth 48h	NS1 inh	SARS PLpro yeast
CCOc1cc(C(=S)N2CCOCC2)cc(Br)c1OS(=O)(=O)c1ccccc1	u	-52.8%	8.3%	-5.8%
CCCn1c(SCC(=O)NCc2ccccc2Cl)n[nH]c1=O	-4.4%	20.1%	0.0%	0.7%
CCOC(=O)c1ccc(S(=O)(=O)N2CCN(C(=O)c3cc4ccccc4o3)CC2)cc1	u	9.28µM*	x	-1.9%
C=Cn1cc[n+](CC(=O)c2ccc(-c3ccccc3)cc2)c1	u	1.47µM*	-9.5%	-2.0%
S=C(NCc1ccccn1)Nc1ccc(Cl)c(Cl)c1	u	u	-2.4%	-15.7%
ONC(=Nc1cccc(C(F)(F)F)c1)c1cccnc1	29.8%	u	3.9%	0.1%
CC(=O)c1c(C)[nH]c(C(=O)OCC(=O)NCCC2=CCCCC2)c1C	u	13.1µM*	x	-1.2%
CC(=O)Nc1ccc(S(=O)(=O)N2CCN(c3ccc([N+](=O)[O-])cc3)CC2)cc1	-26.9%	u	-1.2%	1.1%
Cc1ccc(S(=O)(=O)N(C)C)cc1NC(=O)C1CCCN(C(=O)c2ccc(Cl)cc2)C1 (stereo not drawn)	4.65µM*	7.38µM*	x	-1.6%
O=C(c1ccc(OC2CCN(C/C=C/c3ccccc3)CC2)cc1)N1CCCC1	10.4µM*	2.94µM*	-4.4%	4.4%
COc1ccc(/C=N/NC(=O)c2nnn(-c3nonc3N)c2-c2cccs2)c(OC)c1	u	-11.9%	-6.0%	-1.2%
CCOC(=O)C1=CC[C@]2(C)c3c(c4ccccc4n3C)C(=O)C1N2C	u	13.1µM*	x	6.2%
CC(C)(C)OC(=O)NC1CCN(S(=O)(=O)c2ccc3c(c2)OCCO3)CC1	-6.6%	25.9%	-1.3%	0.2%
N#CC(c1ccc(Cl)cc1)c1ccc2c(C(F)(F)F)cc(C(F)(F)F)nc2n1 (stereo not drawn)	2.62µM*	x	-168.5%	-42.5%
CCN(CC)C(=O)c1cccc2nc3ccccc3nc12	14.5%	5.3%	-1.8%	-1.1%
Cc1cc2cc3c(cc2nc1SCC(=O)N1CCN(C(=O)c2ccco2)CC1)OCO3	u	13.1µM*	-47.3%	6.3%
O=C(NCc1ccc(Cl)cc1)C(=O)c1cn(CC(=O)N2CCOCC2)c2ccccc12	13.1µM*	19.5%	5.3%	-2.1%
NS(=O)(=O)c1ccc(N2N=C(c3ccccc3)CC2c2ccc(F)cc2)cc1 (stereo not drawn)	u	11.7µM*	-17.5%	-17.3%
COc1ccc(OC(=O)c2ccc(OC)c(S(=O)(=O)N3CCOCC3)c2)cc1	20.8%	3.4%	-14.6%	0.6%
CCC(C)c1ccccc1N1CC(C(=O)N2CCN(S(=O)(=O)c3ccccc3Br)CC2)CC1=O (stereo not drawn)	11.7µM*	u	x	2.9%
C#CCOCCOCCOCCNc1nc(N2CCOCC2)nc(N2CCN(C(=O)Cn3cc(CCCN=C(N)N)nn3)CC2)n1	u	-3.3%	19.5%	3.0%
COc1cc(C(=O)NCC(c2ccco2)N2CCc3ccccc32)cc(OC)c1OC (stereo not drawn)	-17.1%	-14.0%	x	0.3%
CCN1/C(=C/c2ccc3cccc(C)c3[n+]2CC)Sc2ccccc21	u	u	-178.2%	-37.0%
Cc1cccc(C(=O)N2CCN(S(=O)(=O)N3CCCCCC3)CC2)c1	44.7%	28.1%	-1.3%	1.4%
COc1cccc(CNC(=O)c2ccc(S(=O)(=O)N3CCOCC3)cc2)c1	-16.3%	u	x	-4.8%
O=C1S/C(=C\c2ccc(N3CCOCC3)o2)C(=O)N1Cc1c(F)cccc1Cl	11.7µM*	u	-21.8%	-3.6%
O=P(O)(O)OP(=O)(O)O	u	3.79µM*	-2.8%	x
CN(CC(=O)NC1CCCCCC1)S(=O)(=O)c1ccc(F)cc1	42.5%	24.9%	9.1%	-1.0%
